Assay outcomes: PubChem BioAssay, National Center for Advancing Translational Sciences (NCATS)
KDM5B inhibitor – Primary screen for KDM5B Histone Demethylases FDH-coupled qHTS | Lysine-specific demethylase 5B (Homo sapiens), Q9UGL1 | KDM5B demethylase, FDH-coupled NADH fluorescence (FDH is formaldehyde dehydrogenase) | Potency, µM (doses to about 57.7 µM), hits mostly inhibitors | 2.6% of 220,000 active; active = well fitted inhibition curve with a large enough effect; also: 0% is about no effect; nearly all actives have a fitted effect of over 70% in size
Target sequence (Q9UGL1 whole entry, looked up): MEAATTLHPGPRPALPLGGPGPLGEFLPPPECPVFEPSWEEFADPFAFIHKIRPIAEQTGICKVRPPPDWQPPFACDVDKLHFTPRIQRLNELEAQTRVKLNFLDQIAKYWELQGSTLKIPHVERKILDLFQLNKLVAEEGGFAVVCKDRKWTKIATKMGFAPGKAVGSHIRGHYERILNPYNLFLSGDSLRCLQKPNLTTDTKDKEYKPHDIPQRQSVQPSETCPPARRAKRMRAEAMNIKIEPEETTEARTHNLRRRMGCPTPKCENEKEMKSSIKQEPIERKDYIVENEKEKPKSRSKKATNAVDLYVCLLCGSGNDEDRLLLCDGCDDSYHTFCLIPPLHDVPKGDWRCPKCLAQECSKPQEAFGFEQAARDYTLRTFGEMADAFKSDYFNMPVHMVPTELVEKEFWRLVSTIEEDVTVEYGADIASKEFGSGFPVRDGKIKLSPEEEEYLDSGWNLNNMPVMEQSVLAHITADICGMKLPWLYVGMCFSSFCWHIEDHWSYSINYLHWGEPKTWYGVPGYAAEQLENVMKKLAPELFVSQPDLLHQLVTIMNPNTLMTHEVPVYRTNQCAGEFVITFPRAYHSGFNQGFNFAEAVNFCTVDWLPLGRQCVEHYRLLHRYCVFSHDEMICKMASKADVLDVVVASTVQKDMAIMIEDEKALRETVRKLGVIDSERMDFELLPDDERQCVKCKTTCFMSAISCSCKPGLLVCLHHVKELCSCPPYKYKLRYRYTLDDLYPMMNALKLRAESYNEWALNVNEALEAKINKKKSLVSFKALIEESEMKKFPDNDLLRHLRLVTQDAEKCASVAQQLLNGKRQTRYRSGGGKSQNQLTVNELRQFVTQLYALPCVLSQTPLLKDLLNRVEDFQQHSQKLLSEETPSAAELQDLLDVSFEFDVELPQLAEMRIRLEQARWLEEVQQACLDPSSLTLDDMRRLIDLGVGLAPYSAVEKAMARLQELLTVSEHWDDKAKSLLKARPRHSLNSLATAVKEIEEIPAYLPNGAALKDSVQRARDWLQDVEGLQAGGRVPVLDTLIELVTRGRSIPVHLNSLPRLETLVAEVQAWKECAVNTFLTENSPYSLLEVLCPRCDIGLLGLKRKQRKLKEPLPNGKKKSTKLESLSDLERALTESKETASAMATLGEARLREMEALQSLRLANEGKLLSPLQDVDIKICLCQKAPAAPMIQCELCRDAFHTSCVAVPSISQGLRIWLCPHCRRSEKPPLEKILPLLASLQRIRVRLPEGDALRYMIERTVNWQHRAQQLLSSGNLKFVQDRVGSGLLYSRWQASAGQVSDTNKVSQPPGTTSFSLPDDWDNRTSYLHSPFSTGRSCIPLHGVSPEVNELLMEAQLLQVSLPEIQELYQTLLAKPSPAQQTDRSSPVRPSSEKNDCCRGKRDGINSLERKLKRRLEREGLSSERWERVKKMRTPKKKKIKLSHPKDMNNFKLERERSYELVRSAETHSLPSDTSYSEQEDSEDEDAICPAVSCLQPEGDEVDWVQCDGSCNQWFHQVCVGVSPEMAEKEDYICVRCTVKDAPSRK
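Measured: NADH fluorescence change, 30 min, RT. System: KDM5BΔAP 200 nM final, H3K4me3 peptide, α-KG, Fe(II), ascorbate, NAD⁺ plus FDH, pH 7.5 HEPES. Compounds: titrated, 10 min pre-incubation with enzyme.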
Starred values were filed as active, the others as inactive. The entries come from a sample that favours hits as a whole. Potency is read from the fitted curve at half-maximal effect.

How did O=C(CCNc1c(-c2ccc(F)cc2)nc2cnccn12)N1CCCCC1 do in these assays?
KDM5B inhibitor: 22µM*

What do the screens show for `Cc1cc(=O)n2c(C(=O)Nc3cccc(Cl)c3)c(C(=O)Nc3ccccc3)sc2n1`?
KDM5B inhibitor: inactive

How did CCN(CC)S(=O)(=O)c1cc(NC(=O)c2[nH]c(C)c(C(=O)OC)c2C)ccc1C do in these assays?
KDM5B inhibitor: inactive

How did CCN1CCN(CC(=O)NCc2cc(N3CCOCC3)ncn2)CC1 do in these assays?
KDM5B inhibitor: inactive

Results for O=C(COc1ccccc1)N1CC2CC(C1)[C@H]1CCCC(=O)N1C2 (stereo not given in full) ?
KDM5B inhibitor: inactive

How did COc1ccc2c(CCNC(=O)CSc3nc(Cl)nc4nc[nH]c34)c[nH]c2c1 do in these assays?
KDM5B inhibitor: inactive

What do the screens show for `O=C(O)CCSc1ccccc1Br`?
KDM5B inhibitor: inactive

How did CC(=O)Nc1ccc(NC(=O)c2cc(-c3ccccn3)nc3ccccc23)cc1 do in these assays?
KDM5B inhibitor: inactive

How did COc1cn(CC(=O)Nc2ccc(C(N)=O)cc2)c(CSc2ccccc2)cc1=O do in these assays?
KDM5B inhibitor: inactive

How did CNC(=O)CCn1ncc2cc(OCc3ccccc3-c3c(C)noc3C)ccc21 do in these assays?
KDM5B inhibitor: inactive

Results for COC(=O)c1ccc(/C=N/OCc2ccc(C(=O)OC)cc2)cc1 ?
KDM5B inhibitor: inactive

How did CCOC(=O)CCCNC(=O)c1cc(-c2ccncc2)nc2ccccc12 do in these assays?
KDM5B inhibitor: inactive

How did N#Cc1nc(-c2ccc(S(=O)(=O)N3CCCCC3)cc2)oc1NCc1ccco1 do in these assays?
KDM5B inhibitor: inactive

What do the screens show for `COCCN(C)C(=O)c1ccc2c(c1)NC(C)(COc1ccc3[nH]ccc3c1)CO2` (stereo not given)?
KDM5B inhibitor: inactive

Results for Cc1ccc(Nc2c(-c3cccnc3)nc3ccc(Br)cn23)cc1 ?
KDM5B inhibitor: inactive

Results for Cn1c(-c2ccc(CN3CCc4[nH]cnc4C3C(=O)O)o2)nc2ccccc21 (stereo not given) ?
KDM5B inhibitor: 28µM*

What do the screens show for `CNC(=O)CCN(C)C(=O)Nc1ccc(C(F)(F)F)cc1`?
KDM5B inhibitor: inactive

Results for Cc1ccc(NC(=O)C2CC(=O)N(c3n[nH]c4cccc(F)c34)C2)c(C)c1 (stereo not given) ?
KDM5B inhibitor: 22µM*

What do the screens show for `COc1ncccc1Nc1cnc2ccc(-c3ccc(F)cc3)nn12`?
KDM5B inhibitor: inactive

Results for CCOCCCNC(=O)c1nnn2cc(-c3ccccc3)[nH]c(=O)c12 ?
KDM5B inhibitor: 28µM*

Results for COCc1ccc2c(c1)c(OC(C)(C)C(=O)Nc1ccccn1)nn2CCC(C)C ?
KDM5B inhibitor: inactive

Results for CC(=O)Nc1ccc(-c2ccc(=O)n3c2[C@@H]2C[C@@H](CN(S(=O)(=O)c4ccccc4)C2)C3)cc1 ?
KDM5B inhibitor: inactive

How did COc1ccccc1C(=O)NCCC(=O)Nc1cccnc1 do in these assays?
KDM5B inhibitor: inactive

Results for O=Cc1cccn1-c1cccc(Br)c1 ?
KDM5B inhibitor: inactive

What do the screens show for `CCCc1noc(-c2ccn3c(CNC(=O)c4ccc(F)cc4Cl)nnc3c2)n1`?
KDM5B inhibitor: inactive

What do the screens show for `COc1ccc(NC(=O)Cn2nnc(C(=O)NCc3ccc4c(c3)OCO4)c2N)cc1`?
KDM5B inhibitor: inactive

What do the screens show for `CC(C)C(=O)N1Cc2ccccc2CC2(CCCN(Cc3ccc(O)cc3)C2)C1` (stereo not given)?
KDM5B inhibitor: inactive

Results for Cn1c(SCC(=O)N2CCc3ccccc32)nnc1-c1cccc(NC(=O)c2ccccc2F)c1 ?
KDM5B inhibitor: inactive

What do the screens show for `O=C(NCc1ccccc1)C1CN(S(=O)(=O)c2cccnc2)CC12CCCCC2` (stereo not given)?
KDM5B inhibitor: inactive

What do the screens show for `Cc1cc(C)cc(C(=O)c2c(-c3ccccc3)cc3ccccn23)c1`?
KDM5B inhibitor: inactive

What do the screens show for `Cc1cc(=O)n(CC(=O)Nc2cccc(C(C)C)c2)c(N2CCc3ccccc3C2)n1`?
KDM5B inhibitor: 22µM*

What do the screens show for `O=C(c1nccs1)c1cccnc1N1CCNCC(O)C1` (stereo not given)?
KDM5B inhibitor: 10µM*

How did Cc1noc(C)c1-c1cc2cc(C(C)C)oc2c(N2CCS(=O)(=O)CC2)n1 do in these assays?
KDM5B inhibitor: 32µM*

What do the screens show for `Cc1noc2c(N(C)C)cc(-c3ccccc3)nc12`?
KDM5B inhibitor: inactive

How did CN(C)C(=O)CNS(=O)(=O)c1cc(F)cc(F)c1 do in these assays?
KDM5B inhibitor: inactive

Results for COc1cccc(CN2CCNC(=O)C2CC(=O)NCCCn2ccnc2)c1 (stereo not given) ?
KDM5B inhibitor: inactive

How did O=C(NCCc1ccccc1F)c1cc(Br)cn2ccnc12 do in these assays?
KDM5B inhibitor: 28µM*

How did COCCNC[C@@H]1C=C(C)[C@H](Cc2nnc(-c3ccc(N(C)C)cc3)o2)C[C@H]1C(C)C do in these assays?
KDM5B inhibitor: 28µM*

What do the screens show for `COc1ccc(-c2cc(-c3nc(-c4ccccc4F)no3)[nH]n2)c(OC)c1`?
KDM5B inhibitor: inactive

How did O=C(CN1CCN(CC(=O)Nc2ccc(F)cc2)CC1)NCCc1c[nH]c2ccccc12 do in these assays?
KDM5B inhibitor: inactive

How did COc1ccc(C(=O)NCC(=O)N2CCCCCCNC(=O)CC2c2ccccc2)c(OC)c1 (stereo not given) do in these assays?
KDM5B inhibitor: inactive

Results for CCc1cccc(C)c1NC(=O)c1nn(Cc2ccccc2)c(=O)c2ccccc12 ?
KDM5B inhibitor: inactive

Results for CCc1noc(-c2cn(C3CCN(C(=O)c4ccco4)CC3)nn2)n1 ?
KDM5B inhibitor: inactive

What do the screens show for `COc1ccc2c(c1)CCN=C2C[C@H]1CN(C(=O)CC(C)(C)C)CC[C@H]1CC(=O)O`?
KDM5B inhibitor: 28µM*

How did CC1=C(C(=O)Nc2ccccc2)C(c2ccc(F)cc2)N=C(Nc2nc3ccccc3o2)N1 (stereo not given) do in these assays?
KDM5B inhibitor: inactive

Results for COc1cccc(Nc2cc(-c3cccs3)nc3c(C)noc23)c1 ?
KDM5B inhibitor: 35µM*

How did O=C(c1cc(-c2ccccc2)n[nH]1)N1CCc2c(nc3cc[nH]n3c2=O)C1 do in these assays?
KDM5B inhibitor: 22µM*

What do the screens show for `COCCn1c(SCC(=O)c2ccc3c(c2)CCC3)nnc1-c1ccc(Cl)cc1`?
KDM5B inhibitor: inactive

What do the screens show for `O=C(NCCCn1ccnc1)c1c(F)cccc1F`?
KDM5B inhibitor: inactive

How did N[C@@H](Cc1ccc(O)cc1)C(=O)N1CCc2c(nc(-c3cccnc3)[nH]c2=O)C1 do in these assays?
KDM5B inhibitor: inactive

What do the screens show for `Cc1ccc(C(=O)N2CCN(c3cc(C(F)(F)F)ncn3)CC2)cc1`?
KDM5B inhibitor: inactive

How did COC[C@@H]1CN(c2cnccn2)C[C@H]1C(=O)NCc1c(C)n[nH]c1C do in these assays?
KDM5B inhibitor: 20µM*

How did Cc1nn(C)c(C)c1CCN(C)C(=O)C12CCCC=C1N(C1CCCC1)C(=O)CC2 (stereo not given) do in these assays?
KDM5B inhibitor: inactive

What do the screens show for `COc1ccc(C(=O)Nc2ccc3oc(-c4cccc(Cl)c4)nc3c2)cc1`?
KDM5B inhibitor: inactive

What do the screens show for `CN1C[C@@H](NC(=O)Nc2ccccc2)C[C@H]1c1nc(-c2ccc(F)cc2)no1`?
KDM5B inhibitor: inactive
